Experimental data taken from PubChem BioAssay (NCATS).
Records with an inconclusive call do not appear. Activity calls are given as the source filed them. Unless noted, the call rests on the fitted dose curve; in most records, active means well fitted curve in either direction with a large enough effect (not every such curve was filed as active); inconclusive means small, poorly fitted or top-dose-only effect, or another doubt; inactive means flat fitted curve, though single readings scatter.

Legend:
[1] = AP1 Signaling Pathway (AID 357); conditions: ME-180 AP-1-bla reporter, EGF-induced, beta-lactamase ratio, 5 h; at 17.2 µM (top of the series) unless noted; further: on the % scale 0 is the no-effect control and ±100 the full control effect
Procedure, shortened: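 AP-1-bla ME-180 cells with beta-lactamase reporter under AP-1 response element, stimulated with EC50 EGF; compounds titrated, 5 hours at 37 degrees Celsius. CCF4 read at 460/530 nm ratio; positive and negative modulators judged by AC50.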

[2] = NFAT Signaling Pathway (AID 444); conditions: Jurkat NFAT-bla M1, carbachol, beta-lactamase ratio, 5 h; at 17.2 µM (top of the series) unless noted;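 further: carbachol stimulus at about its EC50 of 1 µM final; on the % scale 0 is the no-effect control and ±100 the full control effect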
Procedure, shortened: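 Jurkat cells with NFAT-driven β-lactamase reporter and co-expressed M1 receptor, stimulated with carbachol (final 1 uM, ~EC50), compound titration, 5 h at 37 °C. CCF4 loaded 1 h at RT; 460/530 nm ratio gave %activity and AC50.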

[3] = Stat Signaling Pathway (AID 446); conditions: ME-180 SIE beta-lactamase reporter, IL-6 stimulated, 5 h; at 17.2 µM (top of the series) unless noted;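 further: ME-180 cervical cancer cells given 40 pM IL-6 alongside compound; SIE-controlled beta-lactamase reporter measured as 460/530 nm FRET emission ratio; on the % scale 0 is the no-effect control and ±100 the full control effect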
Procedure, shortened: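 Compound effects on IL-6-induced STAT reporter activity were measured in ME-180 cells. After overnight culture, cells were co-treated with 40 pM IL-6 for 5 hrs before beta-lactamase substrate loading at room temperature.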

[4] = target: Glucocorticoid receptor (Homo sapiens) (UniProt P04150); assay: GR-GFP Redistribution (AID 450;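 active means compounds whose dose series gives a full or clear partial fitted curve of increased nuclear translocation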; further: potency means the concentration at half of the fitted maximal effect)
[5] = qHTS Assay for Identification of Small Molecule Agonists for Hypoxia Response Element Signaling Pathway (AID 914; active means well fitted activation curve with a large enough effect in the signal ratio, with a control signal flat, not every such curve was filed as active; the % refers to the signal ratio; further: % of control where 0% means no effect); conditions: ME-180 (cervical carcinoma) HRE-bla reporter, beta-lactamase ratio, CoCl2, 17 h; activation: active compounds read high
Procedure, shortened: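 HRE-bla ME-180 cells with beta-lactamase reporter under hypoxia response element, compounds with EC50 CoCl2 for 17 hours at 37 C. CCF4 substrate, 460nm/530nm emission ratio gave %Activity; AC50 from titration series.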

[6] = target: 3',5'-cyclic-AMP phosphodiesterase 4B (Homo sapiens) (UniProt Q07343); assay: qHTS Assay for Inhibitors of PDE-IV (AID 607; active means well fitted activation curve with a large enough effect in the main read-out, with a control signal flat, not every such curve was filed as active; further: % of control where 0% means no effect)
Procedure, shortened: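 ACTOne HEK293 cells carry a modified cAMP-gated CNG channel and express endogenous PDE4; plated 1000 cells/well, compounds up to 22.9 uM final. Membrane-potential dye fluorescence (ex 535/em 590) was read; parental cells received 10 uM forskolin + 100 uM RO 20-1724.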

[7] = qHTS Assay for Identification of Small Molecule Agonists for Thrombopoietin (TPO) Signaling Pathway (AID 917; active means well fitted curve in the direction sought with a large enough effect; an effect the other way counts as inactive or inconclusive; further: on the % scale 0 is the no-effect control and ±100 the full control effect)
Procedure, shortened: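 Stimulation at the TPO EC50 (26 pM final) was used to detect activators. Ba/F3 mouse cells bearing human TPO receptor and a luciferase reporter under the Glycoprotein IIb promoter were exposed to compounds for 24 hrs at 37 C.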

[8] = target: Pyruvate kinase (Leishmania mexicana) (UniProt Q27686); assay: qHTS Validation Assay for Inhibitors of Leishmania Mexicana Pyruvate Kinase (AID 945; active means well fitted curve in the direction sought with a large enough effect; an effect the other way counts as inactive or inconclusive;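 further: 0% = DMSO only neutral control wells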)
Procedure, shortened: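 Eight-point qHTS titrations in triplicate, data normalized to DMSO neutral control. Reaction: 0.2 nM LmPYK E451W mutant, 0.5 mM PEP, 0.1 mM ADP, 7 mM MgCl2, pH 7.2, one hour at room temperature; luminescent ATP detection.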

[9] = target: Pyruvate kinase PKM (Homo sapiens) (UniProt P14618); assay: qHTS Assay for Activators of Human Muscle Pyruvate Kinase (AID 954; active means well fitted curve in the direction sought with a large enough effect, not every such curve was filed as active;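 further: 0% = uninhibited enzyme and -100% = no enzyme or full thiadiazolimine inhibition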)
Procedure, shortened: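 A coupled luminescent readout tracked ATP made from ADP by purified PKM2. Final conditions included 0.1 nM enzyme, PEP and ADP at 0.5 and 0.1 mM, pH 7.2 imidazole buffer with BSA, and a one-hour room-temperature reaction.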

[10] = target: Alpha-galactosidase A (Homo sapiens) (UniProt P06280); assay: Counterscreen for Glucocerebrosidase Inhibitors: qHTS Assay for Human alpha-Galactosidase at pH 4.5 (AID 992; active means well fitted curve in the direction sought with a large enough effect; an effect the other way counts as inactive or inconclusive; further: 0% is about no effect)
Procedure, shortened: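 Citrate buffer pH 4.5, Tween-20 0.005%. Enzyme 2 nM, substrate 80 uM, 20 min RT. Stop pH 10. Fluorescence Ex 365/Em 440. AC50 by Hill fit.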

[11] = target: alpha-glucosidase (Oryza sativa, rice) (UniProt Q653V4); assay: Counterscreen for Glucocerebrosidase Inhibitors: qHTS Assay for Rice alpha-Glucosidase at pH 5.0 (AID 997; active means well fitted curve in the direction sought with a large enough effect; an effect the other way counts as inactive or inconclusive;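 further: 0% = full activity with enzyme and -100% = basal without enzyme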)
Procedure, shortened: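 Endpoint fluorogenic assay at pH 5.0: compounds (0.7 nM to 77 uM) titrated against 4 nM rice enzyme and 400 uM 4-MU-alpha-glucoside for 20 min at room temperature; NaOH/glycine stop, read ex 365/em 440 nm, Hill-fitted AC50.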

Glucocorticoid receptor (Homo sapiens), sequence (P04150 whole entry, looked up): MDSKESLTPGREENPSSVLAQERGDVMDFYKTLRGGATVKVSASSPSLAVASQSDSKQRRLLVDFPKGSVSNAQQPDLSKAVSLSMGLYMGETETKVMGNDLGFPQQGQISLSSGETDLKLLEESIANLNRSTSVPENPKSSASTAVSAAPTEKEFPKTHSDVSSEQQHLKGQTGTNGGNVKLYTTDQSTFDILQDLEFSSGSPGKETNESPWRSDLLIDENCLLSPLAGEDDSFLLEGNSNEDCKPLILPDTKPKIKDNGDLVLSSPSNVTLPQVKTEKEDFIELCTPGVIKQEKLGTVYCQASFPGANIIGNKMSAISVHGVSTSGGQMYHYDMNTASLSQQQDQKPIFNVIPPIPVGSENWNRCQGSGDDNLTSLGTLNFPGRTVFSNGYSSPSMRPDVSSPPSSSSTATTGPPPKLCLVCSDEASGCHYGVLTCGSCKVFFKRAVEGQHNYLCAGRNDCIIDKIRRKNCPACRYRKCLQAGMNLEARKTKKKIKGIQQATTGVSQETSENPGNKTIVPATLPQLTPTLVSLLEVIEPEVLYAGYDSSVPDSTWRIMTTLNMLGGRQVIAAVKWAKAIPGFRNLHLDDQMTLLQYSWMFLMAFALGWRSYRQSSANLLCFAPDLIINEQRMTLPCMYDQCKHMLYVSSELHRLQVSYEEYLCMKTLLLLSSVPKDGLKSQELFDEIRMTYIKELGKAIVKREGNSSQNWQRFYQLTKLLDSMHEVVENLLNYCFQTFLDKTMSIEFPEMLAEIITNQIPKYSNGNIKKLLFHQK
Pyruvate kinase (Leishmania mexicana), sequence (Q27686 2-499 E452W): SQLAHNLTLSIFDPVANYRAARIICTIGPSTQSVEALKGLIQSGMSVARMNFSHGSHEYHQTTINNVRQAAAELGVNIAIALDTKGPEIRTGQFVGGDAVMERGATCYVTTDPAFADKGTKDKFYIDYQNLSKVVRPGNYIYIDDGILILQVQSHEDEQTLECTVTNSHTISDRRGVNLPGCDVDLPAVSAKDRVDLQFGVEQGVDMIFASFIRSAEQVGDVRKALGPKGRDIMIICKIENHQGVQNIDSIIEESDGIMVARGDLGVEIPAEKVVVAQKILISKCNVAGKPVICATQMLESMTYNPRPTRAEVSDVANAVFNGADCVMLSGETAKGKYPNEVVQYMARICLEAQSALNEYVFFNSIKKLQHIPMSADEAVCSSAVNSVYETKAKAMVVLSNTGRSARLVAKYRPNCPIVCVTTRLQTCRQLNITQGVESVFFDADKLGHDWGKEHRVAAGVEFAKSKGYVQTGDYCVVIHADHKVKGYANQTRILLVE
3',5'-cyclic-AMP phosphodiesterase 4B (Homo sapiens), sequence (Q07343 whole entry, looked up): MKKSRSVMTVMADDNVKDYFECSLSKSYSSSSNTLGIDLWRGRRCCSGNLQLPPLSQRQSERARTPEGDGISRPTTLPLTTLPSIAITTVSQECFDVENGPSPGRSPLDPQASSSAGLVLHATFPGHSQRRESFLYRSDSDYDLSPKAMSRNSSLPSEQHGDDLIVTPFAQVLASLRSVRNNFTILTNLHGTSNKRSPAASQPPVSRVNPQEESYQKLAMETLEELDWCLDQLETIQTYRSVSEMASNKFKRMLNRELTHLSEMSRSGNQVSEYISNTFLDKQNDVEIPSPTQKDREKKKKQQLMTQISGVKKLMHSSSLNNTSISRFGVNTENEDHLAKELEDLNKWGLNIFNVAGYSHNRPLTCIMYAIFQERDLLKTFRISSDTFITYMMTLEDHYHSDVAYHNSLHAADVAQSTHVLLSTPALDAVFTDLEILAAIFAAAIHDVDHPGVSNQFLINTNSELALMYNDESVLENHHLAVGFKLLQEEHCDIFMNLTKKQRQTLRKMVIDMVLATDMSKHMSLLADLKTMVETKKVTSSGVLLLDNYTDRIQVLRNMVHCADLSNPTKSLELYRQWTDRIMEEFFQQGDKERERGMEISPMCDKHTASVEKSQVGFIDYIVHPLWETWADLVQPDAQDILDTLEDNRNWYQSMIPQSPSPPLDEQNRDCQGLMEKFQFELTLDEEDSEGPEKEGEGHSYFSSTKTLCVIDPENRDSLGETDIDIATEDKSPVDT
Alpha-galactosidase A (Homo sapiens), sequence (P06280 whole entry, looked up): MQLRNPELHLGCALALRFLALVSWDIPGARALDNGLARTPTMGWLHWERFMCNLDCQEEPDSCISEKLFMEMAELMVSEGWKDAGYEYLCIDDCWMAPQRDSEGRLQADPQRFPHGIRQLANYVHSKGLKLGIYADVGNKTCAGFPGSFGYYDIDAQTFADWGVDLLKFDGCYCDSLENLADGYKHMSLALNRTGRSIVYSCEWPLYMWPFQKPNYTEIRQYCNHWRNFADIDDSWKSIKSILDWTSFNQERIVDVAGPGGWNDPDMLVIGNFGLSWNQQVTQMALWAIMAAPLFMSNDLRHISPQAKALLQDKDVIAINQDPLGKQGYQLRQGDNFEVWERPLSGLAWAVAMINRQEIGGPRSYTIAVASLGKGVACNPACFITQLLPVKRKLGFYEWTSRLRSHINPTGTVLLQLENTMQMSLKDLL
Pyruvate kinase PKM (Homo sapiens), sequence (P14618 whole entry, looked up): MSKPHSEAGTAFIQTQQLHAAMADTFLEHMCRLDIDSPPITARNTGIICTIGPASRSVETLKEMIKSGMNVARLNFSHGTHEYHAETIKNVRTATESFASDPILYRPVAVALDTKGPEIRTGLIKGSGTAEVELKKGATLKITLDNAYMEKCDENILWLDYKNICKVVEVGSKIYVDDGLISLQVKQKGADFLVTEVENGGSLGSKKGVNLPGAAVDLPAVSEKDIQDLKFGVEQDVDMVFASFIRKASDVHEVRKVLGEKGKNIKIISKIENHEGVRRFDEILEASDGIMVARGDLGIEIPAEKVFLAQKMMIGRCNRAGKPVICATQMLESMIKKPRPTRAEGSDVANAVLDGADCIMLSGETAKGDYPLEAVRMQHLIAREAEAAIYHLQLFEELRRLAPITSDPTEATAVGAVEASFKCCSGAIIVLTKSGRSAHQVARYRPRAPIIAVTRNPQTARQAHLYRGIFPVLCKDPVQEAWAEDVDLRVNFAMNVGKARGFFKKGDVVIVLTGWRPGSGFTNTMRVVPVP

Cc1ccc(S(=O)(=O)N(CC(O)CN2CCOCC2)c2cc(Cl)ccc2Cl)cc1 (configuration not stated)
inactive: activity change, negative = inhibition [1] 0.294% | activity change, negative = inhibition [2] -11% | activity, negative = inhibition [3] -1.96% | Potency [4] > 20.6 µM | activation [5] 11.1%

Cn1c(NCCCO)nc2c1c(=O)n(Cc1ccccc1F)c(=O)n2C
inactive: activity change, negative = inhibition [1] -2.43% | activity change, negative = inhibition [2] 8.23% | activity, negative = inhibition [3] -2.21% | Potency [4] > 20.6 µM | activation [5] -5.37%

COCc1cc(C)nc(N)c1C#N
inactive: activity change, negative = inhibition [1] 5.99% | activity change, negative = inhibition [2] -10.9% | activity, negative = inhibition [3] -0.857% | Potency [4] > 20.6 µM | activation [5] 1.6%

CN1[C@@H]2CC(OC(=O)[C@@H](CO)c3ccccc3)C[C@H]1[C@H]1O[C@H]12 (some centres not stated)
active: activity change, negative = inhibition [2] -57.6% [at 38 µM]
inactive: activity change, negative = inhibition [1] 4.86% [at 38 µM] | activity, negative = inhibition [3] 13.4% [at 38 µM] | Potency [6] | Potency [7] | Potency [8] | outcome [9] | outcome [10] | outcome [11]

CC1(C)CC(=O)C=C(NCCO)C1
inactive: activity change, negative = inhibition [1] 20.8% | activity change, negative = inhibition [2] 2.7% | Potency [4] > 20.6 µM

CSc1ccccc1NC(=O)c1c(Br)cnn1C
inactive: activity change, negative = inhibition [1] -8.39% | activity change, negative = inhibition [2] -10.8% | activity, negative = inhibition [3] 1.88% | Potency [4] > 20.6 µM | activation [5] 27.6%

Cc1ccc(OCc2nnc(NC(=O)c3ccco3)s2)c(C)c1
inactive: activity change, negative = inhibition [1] -4.34% | activity change, negative = inhibition [2] 11.7% | activity, negative = inhibition [3] -14.8% | Potency [4] > 20.6 µM | activation [5] -11.9%

CC(C)(C)NCc1cc2ccccc2[nH]c1=O
inactive: activity change, negative = inhibition [1] -4.82% | activity change, negative = inhibition [2] -24.2% | activity, negative = inhibition [3] 3.71% | Potency [4] > 20.6 µM | activation [5] -14.6%

Cc1nn(CCO)c2c1C(=O)CCC2
inactive: activity change, negative = inhibition [1] 3.9% | activity change, negative = inhibition [2] -9.31% | activity, negative = inhibition [3] 5.4% | Potency [4] > 20.6 µM | activation [5] 12.2%

COC(=O)c1ccc(=O)n(Cc2ccc3c(c2)OCO3)c1
inactive: activity change, negative = inhibition [1] -0.911% | activity change, negative = inhibition [2] 6.79% | activity, negative = inhibition [3] -1.86% | Potency [4] > 20.6 µM | activation [5] 26.1%
